Experiments:
[1] = biological target: Tyrosine-protein kinase Fer (Homo sapiens) (UniProt P16591); conditions: at 1 µM
[2] = biological target: Tyrosine-protein kinase Fes/Fps (Homo sapiens) (UniProt P07332); conditions: at 0.1 µM
[3] = biological target: Tyrosine-protein kinase Fes/Fps (Homo sapiens) (UniProt P07332); conditions: at 1 µM
[4] = biological target: Fibroblast growth factor receptor 1 (Homo sapiens) (UniProt P11362); conditions: at 0.1 µM
[5] = biological target: Fibroblast growth factor receptor 1 (Homo sapiens) (UniProt P11362); conditions: at 1 µM
[6] = biological target: Fibroblast growth factor receptor 2 (Homo sapiens) (UniProt P21802); conditions: at 0.1 µM
Fibroblast growth factor receptor 2 (Homo sapiens), sequence (P21802 22-821 limits assumed): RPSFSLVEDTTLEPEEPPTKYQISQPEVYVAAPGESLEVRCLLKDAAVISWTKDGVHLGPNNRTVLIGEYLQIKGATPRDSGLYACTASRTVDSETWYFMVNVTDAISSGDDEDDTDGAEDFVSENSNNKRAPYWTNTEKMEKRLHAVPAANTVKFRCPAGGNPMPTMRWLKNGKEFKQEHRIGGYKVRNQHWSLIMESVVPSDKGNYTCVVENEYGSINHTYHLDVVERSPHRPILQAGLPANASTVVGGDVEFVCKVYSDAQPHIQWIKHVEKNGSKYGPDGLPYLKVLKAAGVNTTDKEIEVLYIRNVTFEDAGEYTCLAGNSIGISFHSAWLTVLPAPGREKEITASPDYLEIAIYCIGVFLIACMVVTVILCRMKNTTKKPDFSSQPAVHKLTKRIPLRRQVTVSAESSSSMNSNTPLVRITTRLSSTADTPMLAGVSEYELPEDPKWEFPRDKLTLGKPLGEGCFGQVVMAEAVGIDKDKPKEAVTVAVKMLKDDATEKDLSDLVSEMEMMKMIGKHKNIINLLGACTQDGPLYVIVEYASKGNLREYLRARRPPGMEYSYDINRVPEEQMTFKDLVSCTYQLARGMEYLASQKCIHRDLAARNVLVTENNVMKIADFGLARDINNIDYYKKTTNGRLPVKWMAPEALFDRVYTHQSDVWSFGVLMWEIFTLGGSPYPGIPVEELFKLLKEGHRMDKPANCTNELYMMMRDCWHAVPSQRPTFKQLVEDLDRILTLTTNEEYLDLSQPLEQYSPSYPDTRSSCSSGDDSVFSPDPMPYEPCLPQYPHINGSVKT

[7] = biological target: Fibroblast growth factor receptor 2 (Homo sapiens) (UniProt P21802); conditions: at 1 µM
[8] = biological target: Fibroblast growth factor receptor 3 (Homo sapiens) (UniProt P22607); conditions: at 0.1 µM
[9] = biological target: Fibroblast growth factor receptor 3 (Homo sapiens) (UniProt P22607); conditions: at 1 µM
[10] = biological target: Fibroblast growth factor receptor 4 (Homo sapiens) (UniProt P22455); conditions: at 0.1 µM
Fibroblast growth factor receptor 4 (Homo sapiens), sequence (P22455 22-802 limits assumed): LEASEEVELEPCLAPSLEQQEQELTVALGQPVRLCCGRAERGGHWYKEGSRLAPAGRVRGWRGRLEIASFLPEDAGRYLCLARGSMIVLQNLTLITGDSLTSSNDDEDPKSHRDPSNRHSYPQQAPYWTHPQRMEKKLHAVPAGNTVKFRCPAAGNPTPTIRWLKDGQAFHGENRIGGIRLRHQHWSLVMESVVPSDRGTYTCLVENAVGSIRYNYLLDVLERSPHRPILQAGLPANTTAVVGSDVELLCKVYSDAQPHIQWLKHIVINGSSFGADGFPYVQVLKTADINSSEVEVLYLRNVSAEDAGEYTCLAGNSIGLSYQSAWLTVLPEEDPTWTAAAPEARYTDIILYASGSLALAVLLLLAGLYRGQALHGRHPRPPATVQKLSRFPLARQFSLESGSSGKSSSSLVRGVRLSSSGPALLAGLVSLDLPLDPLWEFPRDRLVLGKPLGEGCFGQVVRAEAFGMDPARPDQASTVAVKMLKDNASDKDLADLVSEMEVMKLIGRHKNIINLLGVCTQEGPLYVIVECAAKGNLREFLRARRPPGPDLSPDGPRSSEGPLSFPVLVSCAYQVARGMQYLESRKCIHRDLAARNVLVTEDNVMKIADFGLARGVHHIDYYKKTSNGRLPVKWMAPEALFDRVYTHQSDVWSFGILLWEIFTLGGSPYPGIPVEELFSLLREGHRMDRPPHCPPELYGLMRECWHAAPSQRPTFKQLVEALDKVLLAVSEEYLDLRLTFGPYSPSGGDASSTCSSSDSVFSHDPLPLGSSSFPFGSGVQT

[11] = biological target: Fibroblast growth factor receptor 4 (Homo sapiens) (UniProt P22455); conditions: at 1 µM
[12] = biological target: Tyrosine-protein kinase Fgr (Homo sapiens) (UniProt P09769); conditions: at 0.1 µM
Tyrosine-protein kinase Fgr (Homo sapiens), sequence (P09769 2-529 limits assumed): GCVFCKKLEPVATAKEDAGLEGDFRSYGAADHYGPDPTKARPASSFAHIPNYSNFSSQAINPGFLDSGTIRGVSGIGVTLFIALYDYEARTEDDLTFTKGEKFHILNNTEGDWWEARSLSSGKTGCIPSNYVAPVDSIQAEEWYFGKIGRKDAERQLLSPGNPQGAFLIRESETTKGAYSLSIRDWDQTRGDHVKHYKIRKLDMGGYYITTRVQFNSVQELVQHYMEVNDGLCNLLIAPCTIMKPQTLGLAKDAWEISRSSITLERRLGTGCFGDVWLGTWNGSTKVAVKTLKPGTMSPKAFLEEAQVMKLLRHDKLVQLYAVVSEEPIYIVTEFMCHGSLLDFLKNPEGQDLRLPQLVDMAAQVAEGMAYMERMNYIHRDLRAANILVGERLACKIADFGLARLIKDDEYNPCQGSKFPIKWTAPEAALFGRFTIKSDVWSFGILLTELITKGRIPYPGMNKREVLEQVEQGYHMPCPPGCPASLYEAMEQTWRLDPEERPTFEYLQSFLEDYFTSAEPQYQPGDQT

[13] = biological target: Tyrosine-protein kinase Fgr (Homo sapiens) (UniProt P09769); conditions: at 1 µM
[14] = biological target: Vascular endothelial growth factor receptor 1 (Homo sapiens) (UniProt P17948); conditions: at 0.1 µM
[15] = biological target: Vascular endothelial growth factor receptor 1 (Homo sapiens) (UniProt P17948); conditions: at 1 µM
[16] = biological target: Receptor-type tyrosine-protein kinase FLT3 (Homo sapiens) (UniProt P36888); conditions: at 0.1 µM
[17] = biological target: Receptor-type tyrosine-protein kinase FLT3 (Homo sapiens) (UniProt P36888); conditions: at 1 µM
[18] = test system: T1, Receptor-type tyrosine-protein kinase FLT3 (Homo sapiens), P36888 [D835Y]; conditions: at 0.1 µM
T1 sequence (whole entry): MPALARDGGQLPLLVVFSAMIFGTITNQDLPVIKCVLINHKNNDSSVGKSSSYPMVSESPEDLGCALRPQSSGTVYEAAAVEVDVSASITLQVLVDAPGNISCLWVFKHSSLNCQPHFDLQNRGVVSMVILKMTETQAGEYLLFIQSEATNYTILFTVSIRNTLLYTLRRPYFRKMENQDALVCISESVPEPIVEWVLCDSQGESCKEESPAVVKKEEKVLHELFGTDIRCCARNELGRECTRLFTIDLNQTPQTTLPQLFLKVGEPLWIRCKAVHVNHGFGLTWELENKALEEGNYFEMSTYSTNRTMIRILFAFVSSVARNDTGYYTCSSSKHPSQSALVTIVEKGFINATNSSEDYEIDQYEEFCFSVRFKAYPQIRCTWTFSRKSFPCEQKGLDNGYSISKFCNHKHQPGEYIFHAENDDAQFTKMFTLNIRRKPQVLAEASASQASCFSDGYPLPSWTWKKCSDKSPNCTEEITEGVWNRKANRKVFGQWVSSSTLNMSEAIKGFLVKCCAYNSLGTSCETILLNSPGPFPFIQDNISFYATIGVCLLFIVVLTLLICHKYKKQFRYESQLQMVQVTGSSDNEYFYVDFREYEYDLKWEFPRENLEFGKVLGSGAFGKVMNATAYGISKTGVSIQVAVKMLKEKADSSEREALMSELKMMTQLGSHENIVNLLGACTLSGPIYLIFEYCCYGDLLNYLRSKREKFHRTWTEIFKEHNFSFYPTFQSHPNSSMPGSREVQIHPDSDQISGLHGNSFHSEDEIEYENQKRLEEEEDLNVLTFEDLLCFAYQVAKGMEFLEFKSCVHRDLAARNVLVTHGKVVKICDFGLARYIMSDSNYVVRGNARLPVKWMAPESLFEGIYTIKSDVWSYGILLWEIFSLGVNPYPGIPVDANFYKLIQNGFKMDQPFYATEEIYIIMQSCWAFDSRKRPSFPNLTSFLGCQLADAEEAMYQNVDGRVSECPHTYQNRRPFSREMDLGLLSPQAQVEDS

[19] = biological target: Non-receptor tyrosine-protein kinase TYK2 (Homo sapiens) (UniProt P29597); conditions: at 1 µM;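 note: values are mean percent inhibition of TYK2 kinase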
Non-receptor tyrosine-protein kinase TYK2 (Homo sapiens), sequence (P29597 whole entry): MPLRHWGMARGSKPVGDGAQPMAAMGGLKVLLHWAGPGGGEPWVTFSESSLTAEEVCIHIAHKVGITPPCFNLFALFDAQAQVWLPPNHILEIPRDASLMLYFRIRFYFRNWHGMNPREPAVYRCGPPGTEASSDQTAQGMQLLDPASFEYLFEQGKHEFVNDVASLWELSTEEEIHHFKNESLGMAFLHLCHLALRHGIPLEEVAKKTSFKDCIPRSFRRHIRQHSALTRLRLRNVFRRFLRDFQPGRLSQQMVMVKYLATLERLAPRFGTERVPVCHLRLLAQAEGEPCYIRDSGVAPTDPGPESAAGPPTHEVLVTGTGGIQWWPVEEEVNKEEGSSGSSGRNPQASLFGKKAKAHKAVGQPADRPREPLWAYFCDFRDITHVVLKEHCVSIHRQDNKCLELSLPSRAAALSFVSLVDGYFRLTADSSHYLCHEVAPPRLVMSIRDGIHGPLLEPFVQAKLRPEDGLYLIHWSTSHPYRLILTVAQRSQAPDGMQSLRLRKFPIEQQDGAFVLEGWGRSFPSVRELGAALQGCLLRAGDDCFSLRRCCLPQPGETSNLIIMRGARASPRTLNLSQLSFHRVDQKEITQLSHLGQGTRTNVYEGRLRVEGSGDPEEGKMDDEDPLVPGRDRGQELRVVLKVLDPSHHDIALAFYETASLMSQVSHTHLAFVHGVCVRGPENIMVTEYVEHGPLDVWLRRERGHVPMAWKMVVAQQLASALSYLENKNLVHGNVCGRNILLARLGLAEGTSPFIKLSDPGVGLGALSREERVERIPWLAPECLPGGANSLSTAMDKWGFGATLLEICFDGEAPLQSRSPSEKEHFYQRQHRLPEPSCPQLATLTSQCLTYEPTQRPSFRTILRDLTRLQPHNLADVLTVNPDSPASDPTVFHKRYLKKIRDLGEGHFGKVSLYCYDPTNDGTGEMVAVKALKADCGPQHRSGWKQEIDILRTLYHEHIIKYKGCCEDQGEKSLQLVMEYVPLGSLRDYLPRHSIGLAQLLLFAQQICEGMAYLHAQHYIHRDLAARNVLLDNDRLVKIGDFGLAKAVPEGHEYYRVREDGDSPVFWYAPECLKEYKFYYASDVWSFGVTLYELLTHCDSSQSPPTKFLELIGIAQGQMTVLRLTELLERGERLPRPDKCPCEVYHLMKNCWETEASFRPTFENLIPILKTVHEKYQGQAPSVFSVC

[20] = biological target: T2, Tyrosine-protein kinase receptor TYRO3 (Homo sapiens) (UniProt Q06418); conditions: at 0.1 µM;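 note: reported percentages are averaged inhibition values of TYRO3 kinase activity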
T2 sequence (whole entry): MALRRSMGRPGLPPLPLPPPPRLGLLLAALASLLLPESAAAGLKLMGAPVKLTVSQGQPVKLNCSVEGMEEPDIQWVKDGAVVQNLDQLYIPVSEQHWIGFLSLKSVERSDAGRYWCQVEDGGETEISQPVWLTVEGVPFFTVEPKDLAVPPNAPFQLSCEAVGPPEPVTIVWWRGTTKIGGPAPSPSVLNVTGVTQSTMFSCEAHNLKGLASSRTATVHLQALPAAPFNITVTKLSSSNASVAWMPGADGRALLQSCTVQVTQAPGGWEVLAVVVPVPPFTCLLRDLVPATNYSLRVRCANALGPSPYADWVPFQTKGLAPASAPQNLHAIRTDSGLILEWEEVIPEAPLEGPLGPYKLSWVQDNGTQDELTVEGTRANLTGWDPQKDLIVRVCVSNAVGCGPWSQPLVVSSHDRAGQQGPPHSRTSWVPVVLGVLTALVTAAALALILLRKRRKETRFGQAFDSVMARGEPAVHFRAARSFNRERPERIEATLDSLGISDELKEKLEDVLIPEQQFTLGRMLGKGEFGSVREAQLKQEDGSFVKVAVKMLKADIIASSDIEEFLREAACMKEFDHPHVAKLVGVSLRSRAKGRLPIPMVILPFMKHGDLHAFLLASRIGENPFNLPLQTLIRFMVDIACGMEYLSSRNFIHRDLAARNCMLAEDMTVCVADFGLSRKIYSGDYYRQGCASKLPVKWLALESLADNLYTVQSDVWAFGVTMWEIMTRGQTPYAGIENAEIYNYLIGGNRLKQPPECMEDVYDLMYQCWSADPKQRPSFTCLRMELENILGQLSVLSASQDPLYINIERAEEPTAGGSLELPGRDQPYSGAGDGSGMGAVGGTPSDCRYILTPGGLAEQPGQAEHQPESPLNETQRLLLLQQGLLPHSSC

Tyrosine-protein kinase Fer (Homo sapiens), sequence (P16591 whole entry, looked up): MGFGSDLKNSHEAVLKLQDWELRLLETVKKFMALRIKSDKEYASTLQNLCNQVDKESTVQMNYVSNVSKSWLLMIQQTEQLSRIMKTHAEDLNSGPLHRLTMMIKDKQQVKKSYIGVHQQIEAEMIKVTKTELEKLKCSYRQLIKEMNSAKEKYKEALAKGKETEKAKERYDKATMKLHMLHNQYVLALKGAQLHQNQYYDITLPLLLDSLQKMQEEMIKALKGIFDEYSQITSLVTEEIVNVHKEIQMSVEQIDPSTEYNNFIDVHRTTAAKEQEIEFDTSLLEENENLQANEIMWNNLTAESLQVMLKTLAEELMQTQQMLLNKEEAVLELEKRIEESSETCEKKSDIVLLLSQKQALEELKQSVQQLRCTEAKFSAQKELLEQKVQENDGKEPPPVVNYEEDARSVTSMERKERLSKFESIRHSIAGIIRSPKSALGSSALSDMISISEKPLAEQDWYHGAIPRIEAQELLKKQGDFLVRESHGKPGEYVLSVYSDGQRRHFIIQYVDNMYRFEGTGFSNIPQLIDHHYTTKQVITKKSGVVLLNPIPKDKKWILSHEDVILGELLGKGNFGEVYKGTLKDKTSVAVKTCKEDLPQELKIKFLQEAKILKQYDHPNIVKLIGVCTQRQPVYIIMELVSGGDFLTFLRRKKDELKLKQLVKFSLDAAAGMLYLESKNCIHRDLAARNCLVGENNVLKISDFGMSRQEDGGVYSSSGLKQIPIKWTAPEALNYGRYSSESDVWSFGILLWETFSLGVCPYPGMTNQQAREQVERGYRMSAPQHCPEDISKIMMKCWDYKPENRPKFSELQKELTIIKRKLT
Fibroblast growth factor receptor 1 (Homo sapiens), sequence (P11362 22-822 limits assumed): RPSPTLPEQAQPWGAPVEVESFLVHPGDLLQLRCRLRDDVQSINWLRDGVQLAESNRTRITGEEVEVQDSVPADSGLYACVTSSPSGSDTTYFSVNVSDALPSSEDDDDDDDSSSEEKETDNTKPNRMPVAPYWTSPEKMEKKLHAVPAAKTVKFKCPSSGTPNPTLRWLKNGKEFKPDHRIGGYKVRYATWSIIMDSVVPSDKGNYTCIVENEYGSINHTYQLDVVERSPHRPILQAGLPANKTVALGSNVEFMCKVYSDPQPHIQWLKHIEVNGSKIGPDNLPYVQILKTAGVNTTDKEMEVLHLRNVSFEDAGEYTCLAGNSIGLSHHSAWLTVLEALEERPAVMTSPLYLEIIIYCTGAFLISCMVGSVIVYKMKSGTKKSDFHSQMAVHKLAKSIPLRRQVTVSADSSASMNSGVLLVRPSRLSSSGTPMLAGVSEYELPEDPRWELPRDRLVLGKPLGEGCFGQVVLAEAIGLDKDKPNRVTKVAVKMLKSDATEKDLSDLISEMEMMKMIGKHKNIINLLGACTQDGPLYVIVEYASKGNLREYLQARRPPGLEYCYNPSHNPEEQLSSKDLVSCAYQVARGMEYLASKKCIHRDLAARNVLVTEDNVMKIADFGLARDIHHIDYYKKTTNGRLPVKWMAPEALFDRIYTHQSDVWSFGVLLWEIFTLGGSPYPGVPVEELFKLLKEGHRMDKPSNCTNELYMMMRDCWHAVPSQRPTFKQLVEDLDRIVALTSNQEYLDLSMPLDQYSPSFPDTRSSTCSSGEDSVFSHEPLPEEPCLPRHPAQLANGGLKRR

Structure (SMILES) | inhibition [1] [%] | inhibition [2] [%] | inhibition [3] [%] | inhibition [4] [%] | inhibition [5] [%] | inhibition [6] [%] | inhibition [7] [%] | inhibition [8] [%] | inhibition [9] [%] | inhibition [10] [%] | inhibition [11] [%] | inhibition [12] [%] | inhibition [13] [%] | inhibition [14] [%] | inhibition [15] [%] | inhibition [16] [%] | inhibition [17] [%] | inhibition [18] [%] | inhibition [19] [%] | inhibition [20] [%]
CCCN1CCC(Oc2cc(Nc3nc(Nc4cccc(F)c4C(N)=O)c4cc[nH]c4n3)c(OC)cc2Cl)CC1 | 16 | 0.64 | 8.02 | 0.06 | 3.54 | -2.81 | 3.3 | 0.52 | 0.96 | 0.71 | 1.48 | 0.61 | 4.19 | -0.02 | 2.7 | 0.23 | 2.55 | -3.12 | 0.45 | -0.27
Fc1cccc(COc2ccc(Nc3ncnc4sc(-c5cccs5)cc34)cc2Cl)c1 | 9.05 | 0.45 | 0.01 | 4.36 | 5.02 | 2.92 | 3.32 | 0.4 | 6.81 | 0.35 | 3.41 | 1.43 | 3.69 | -0.58 | 3.56 | 0.38 | 3.27 | -2.12 | 1.15 | 0.54
COc1cc2c(cc1Nc1nc(N3CCc4ccccc43)c3cc[nH]c3n1)N(C(=O)CN(C)C)CC2 | 85.2 | 39.9 | 62.3 | 2.98 | -1.36 | 0.56 | 6.55 | 3.52 | 0.84 | -1.03 | 0.78 | -0.2 | 3.44 | 1.49 | 2.02 | 0.56 | -1.35 | -2.55 | -2.82 | 1.61
[O-][S+]1CCN(Cc2ccc(-c3ccc4ncnc(Nc5ccc(OCc6ccccc6)c(F)c5)c4c3)o2)CC1 | 6.08 | 1.91 | 3.4 | 2.71 | -2.34 | 1.34 | 3.9 | 3.41 | 2.82 | 0.38 | 0.02 | 0.4 | 9.74 | 1.64 | -1.13 | -0.1 | 2.1 | -4.8 | -3.99 | 1.34
Cn1cc(C=C2C(=O)Nc3cccnc32)c2ccccc21 | 20.8 | 1.69 | 2.19 | 6.57 | 17.3 | 9.78 | 42.2 | 11.2 | 47.8 | 2.46 | 14.1 | 7.5 | 44 | 1.42 | 13.1 | 20.3 | 66.2 | 32.7 | 0.73 | 2.36
c1cnn2ncc(-c3ccnc(Nc4ccc5c(c4)OCCO5)n3)c2c1 | 43.7 | 10.5 | 48 | 5.77 | 5.22 | 6.35 | 15.9 | 6.39 | 15.7 | -0.77 | 4.77 | 4.29 | 14.5 | 8.17 | 20.5 | 29.5 | 75.7 | 9.31 | 12.8 | 5.88
CS(=O)(=O)CCN(CC#N)Cc1ccc(-c2ccc3ncnc(Nc4ccc(OCc5cccc(F)c5)c(Cl)c4)c3c2)o1 | 1.14 | 0.82 | 0.27 | -3.34 | -4.3 | -1.21 | -2.13 | -1.19 | -0.34 | 0.11 | -4.08 | 0.96 | 1.68 | 3.08 | 6.33 | -0.67 | 2.32 | -4.23 | -4.41 | -1.18
COc1cccc(-n2ncc3c(N/N=C/c4cccc(F)c4)ncnc32)c1 | 3.05 | 1.31 | 0.83 | -2.97 | -3.18 | -3.24 | -0.48 | 0.54 | -0.4 | -3.35 | -5.17 | 7.31 | 32.6 | -0.74 | 3.31 | 0.44 | 6.78 | 9.42 | -0.15 | 3.08
CC1=C(C(=O)Nc2ccc3[nH]ncc3c2)C(c2ccc(F)cc2)NC(=O)N1 (stereo not given) | 2.17 | 0.59 | 0.3 | -0.9 | 6.58 | 3.51 | 18.4 | 4.3 | 14.7 | 1.22 | 7.73 | 0.15 | 0.7 | -0.38 | 2.35 | 0.82 | 0.62 | -0.62 | 26.3 | 1.55
Nc1nc(-c2ccc3c(c2)C(=Cc2cc(Br)c(O)c(Br)c2)C(=O)N3)cs1 | 3.05 | -2.93 | -3.65 | -5.75 | -1.36 | -1.12 | 1.88 | -0.11 | 1.45 | -4.66 | 3.96 | -0.02 | 5.44 | -0.63 | 0.2 | -3.03 | 0.66 | -2.57 | 2.43 | -0.46
O=C1NC(=O)C(N2CCc3ccccc32)=C1c1ccc(Cl)cc1 | 6.71 | 4.08 | 7.35 | 5.27 | 13 | 6.84 | 14 | 8.07 | 11.6 | -1.04 | 1.44 | 2.39 | 8.07 | 1.82 | 5.14 | 2.06 | 5.05 | -2.14 | -4.27 | 3.4
COc1ccc(-c2coc3ncnc(N)c23)cc1 | 2.33 | 4.28 | 5.04 | 3.15 | 9.2 | 3.85 | 10.1 | 6.98 | 6.72 | -5.79 | 1.55 | 0.55 | 5.25 | -1.7 | 2.37 | 2.97 | 4.59 | 3.34 | -3.97 | 2.29
COC(=O)Nc1nc2cc(Oc3cccc(NC(=O)Nc4cc(C(F)(F)F)ccc4F)c3)ccc2[nH]1 | 1.61 | -0.51 | 0.56 | -2.84 | 0 | -1.71 | 2.62 | 0.57 | 1.54 | -1.4 | 0.74 | 1.17 | 3.3 | 2.97 | 25.7 | -3.12 | 3.93 | 1.62 | 1.94 | -1.36

Reference: ChEMBL document CHEMBL1961873, “Compounds: GSK PKIS; Assays: Nanosyn kinase panel” (2012)
